Bioassay records deposited in PubChem BioAssay by several laboratories.
FAS TE block: FAS thioesterase domain inhibitors, primary screen, biochemical, fluorescence intensity, uHTS. 360,000 tested, 0.67% active. recombinant FAS-TE, OMFH fluorogenic substrate, fluorescence endpoint. inhibition, % at 15 µM. AID 602261, 2012;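 active = compounds whose normalised, plate-corrected inhibition of enzyme fluorescence in the single-dose primary screen is 50% or more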;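 note: 0% = DMSO with enzyme and 100% = substrate without enzyme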
Neddylation inh: inhibitors of cullin neddylation, primary screen, biochemical, TR-FRET, uHTS, NAE and Ubc12. calls only at 25 µM. NEDD8-conjugating enzyme Ubc12 (Homo sapiens) + NEDD8-activating enzyme E1 regulatory …. 360,000 tested, 0.58% active; in the data active = inhibition above about 36%
KLK7 zymogen act: proKLK7 zymogen activators, primary screen, biochemical, fluorescence intensity; purified proKLK7, EDANS-DABCYL substrate fluorescence; 100% is mature enzyme control, 0% vehicle; activation, % at 7 µM; 370,000 tested, 0.9% active;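 active = activation above the mean of all tested compounds plus 3 SD, computed per campaign excluding outliers beyond control limits, cut at about 13% in these data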
Target sequence (P49862 whole entry, looked up): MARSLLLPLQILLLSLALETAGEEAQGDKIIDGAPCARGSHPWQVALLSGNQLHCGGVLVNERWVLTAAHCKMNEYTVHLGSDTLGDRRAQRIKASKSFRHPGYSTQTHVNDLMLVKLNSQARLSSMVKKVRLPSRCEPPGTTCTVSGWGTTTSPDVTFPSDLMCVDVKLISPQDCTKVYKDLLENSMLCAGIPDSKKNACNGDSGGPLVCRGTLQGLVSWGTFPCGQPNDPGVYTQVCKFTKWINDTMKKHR
PfGluPho inh: PfG6PD enzyme inhibitors, primary screen, biochemical, fluorescence intensity, uHTS; glucose-6-phosphate dehydrogenase-6-phosphogluconolactonase (Plasmodium falciparum 3D7); PfGluPho enzyme, NADPH resazurin-diaphorase fluorescence; inhibition, % at 20 µM; 350,000 tested, 0.78% active;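 active = inhibition reaching at least a set limit at 20 µM in the primary screen, cut at about 59% in these data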;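 note: 0% = DMSO wells with substrate and 100% = DMSO wells lacking glucose-6-phosphate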
FAS-TE conf: FAS thioesterase domain inhibitors, confirmation, biochemical, fluorescence intensity, single concentration. shares compounds with FAS TE block. recombinant FAS-TE, OMFH fluorogenic substrate. inhibition, % at 15 µM. 2,300 tested, 45% active;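 active = compounds inhibiting the enzyme by at least 50% at 15 µM in any one of the replicates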;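 note: 0% = enzyme with DMSO only and 100% = wells lacking enzyme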
* hit, by the source's call; i = inactive; nt = no result given. Rows were chosen to be rich in hits. Some 2.7% of all compounds tested hit in one or more screens of this group.

SMILES | FAS TE block | Neddylation inh | KLK7 zymogen act | PfGluPho inh | FAS-TE conf
COc1ccc(S(=O)(=O)n2ccc(-c3cnc(-c4ccccc4)s3)n2)cc1 | 57.9* | i | -39.3 | 4.6 | 41.8
Cc1ccc(-n2c(SCC(=O)Nc3cccc4ccccc34)nnc2-c2cnccn2)cc1 | nt | nt | 0.5 | nt | nt
COc1ccc(-c2ccc(C(=O)NCc3ccc(N4CCN(C)CC4)cc3)c3occc23)c(C)c1 | 6.6 | i | 0.1 | nt | nt
O=C(CSc1nnc(-c2cccnc2)n1-c1ccccc1)Nc1ccc(OCc2ccccc2)cc1 | nt | nt | 0.6 | nt | nt
COC(=O)C(CCCCNC(=O)c1ccc([N+](=O)[O-])cc1)NC(=O)c1ccc([N+](=O)[O-])cc1 (stereo not given) | 50.1* | i | -0.7 | 7.0 | 52.4*
CCOC(=O)C1(C)CCN1C(=O)c1ccc(C(F)(F)F)cc1 (stereo not given) | -9.5 | i | 0.6 | nt | nt
Cc1ccc(CN2CC(=O)N3[C@H]4c5cc(Cl)ccc5OC[C@@H]4[C@H](c4ccccc4)[C@]3(C)C2=O)cc1 | 83.5* | i | -0.7 | 7.6 | 17.2
Cc1ccc2[nH]c3c(N4CCOCC4)ncnc3c2c1 | -3.5 | nt | 2.4 | 16.2 | nt
O=C(NCc1ccc2c(c1)OCO2)c1cc([N+](=O)[O-])ccc1N1CCCCC1 | 64.5* | i | -0.2 | -9.0 | 53.8*
COc1ccc2c(c1)OC[C@H]1[C@H]2N2C(=O)c3ccc(F)cc3NC(=O)[C@@]2(C)[C@H]1c1ccccc1 | 84.2* | i | -1.6 | -4.9 | 42.4
COc1ccc(C(=O)OCCCN(C)C2CN(Cc3cn(Cc4ccccc4Cl)nn3)S(=O)(=O)C2)cc1OC (stereo not given) | nt | nt | 0.2 | nt | nt
N#CC(CCc1ccccc1[N+](=O)[O-])(CCc1ccccc1[N+](=O)[O-])C(N)=O | 51.9* | i | 0.0 | 13.7 | 46.6*
COc1ccc(/C=C(\NC(=O)c2ccc([N+](=O)[O-])cc2)C(=O)N2CCOCC2)cc1 | 81.8* | i | 0.8 | -13.3 | 87.2*
COC(=O)N1C(=O)[C@](c2ccc(OC)cc2)(C(C)C)N1C(=O)OC | 71.7* | i | -0.4 | -24.7 | 82.4*
O=C(CSc1nnc(-c2cccs2)o1)c1cccs1 | 3.3 | i | -0.3 | -0.2 | nt
C[C@@H]1CN([C@@H](C)CO)C(=O)CCCn2nncc2CO[C@H]1CN(C)C(=O)OCc1ccccc1 | -11.0 | i | 0.4 | 3.5 | nt
CN(CCO)c1cccc2c1S(=O)(=O)N(Cc1cn(Cc3ccc(Cl)cc3)nn1)Cc1ccccc1O2 | nt | nt | 1.2 | nt | nt
O=C1c2ccccc2S(=O)(=O)c2cc(C(=O)N3CCN(c4c(Cl)cncc4Cl)CC3)ccc21 | 61.9* | i | -0.3 | -1.9 | 20.6
O=C1OCCN1C(=O)[C@H]1[C@H](c2ccc(F)cc2)C(c2cccc(Cl)c2)=NN1c1ccccc1 | 58.7* | nt | -341.5 | 26.2 | 10.9
O=C(COC(=O)CCc1c[nH]c2ccccc12)Nc1cc([N+](=O)[O-])ccc1Cl | 56.1* | i | -0.7 | 6.9 | 55.5*
O=C(NCC1CCCCC1)c1ccc([N+](=O)[O-])cc1 | 15.5 | i | -0.1 | 5.9 | nt
COc1ccc2c(c1)C(=O)N1[C@H]3c4cc(OC)ccc4OC[C@@H]3[C@H](c3ccccc3)[C@]1(C)C(=O)N2 | 71.5* | i | -4.8 | -4.6 | 28.1
O=C(COc1cccc(Oc2ccccc2)c1)Nc1ccc(SC(F)F)cc1 | 81.0* | i | -0.5 | 9.5 | 54.5*
CCOC(=O)[C@]12CCCC=C1N(Cc1ccc(OC)cc1)C(=O)[C@@H]2CC(=O)NCCC(C)C | nt | nt | 0.3 | nt | nt
CC(=O)COc1cc(C)cc2oc(=O)cc(-c3ccccc3)c12 | -0.1 | i | 0.5 | -19.7 | nt
SMILES | FAS TE block | Neddylation inh | KLK7 zymogen act | PfGluPho inh | FAS-TE conf
C[C@@H]1COc2cc(Br)ccc2S(=O)(=O)N1Cc1cn(CCC2OCCCO2)nn1 | nt | nt | 0.3 | nt | nt
O=[N+]([O-])c1ccc(/C=N/Nc2nc(N3CCOCC3)nc(N3CCOCC3)n2)cc1 | 50.5* | i | nt | nt | 22.7
O=C(NC1=C(Nc2ccc(Cl)cc2)C(=O)c2ccccc2C1=O)c1ccccc1 | 17.1 | i | -0.2 | 44.6 | nt
COc1ccc2c(c1)[C@H]1[C@H](CO2)[C@H](c2ccccc2)[C@]2(C)C(=O)Nc3cc(F)ccc3C(=O)N12 | 53.7* | i | -0.2 | -6.0 | 29.6
Cc1ccc(S(=O)(=O)N(C)C)cc1-n1c(SCC(=O)Nc2ccc(F)c(F)c2F)nc2ccccc2c1=O | 68.4* | i | 0.6 | 15.5 | 37.5
O=C(N/C(=C/c1ccccc1)C(=O)N1CCOCC1)c1ccc([N+](=O)[O-])cc1 | 53.4* | i | -0.6 | 11.3 | 46.9*
CCOC1=C2CN(S(=O)(=O)c3ccc(C)cc3)[C@@H](c3cccs3)C[C@H]2[C@H]2C(=O)N(c3ccccc3)C(=O)[C@H]2C1 | 77.5* | i | 0.5 | nt | 21.6
O=C1CSc2ccc(C(=O)Nc3cccc(S(=O)(=O)Nc4ccc(Br)cc4)c3)cc2N1 | 50.0* | i | 0.0 | 18.9 | 20.6
Cc1ccc2c(c1)[C@H]1[C@H](CO2)[C@H](c2ccccc2)[C@]2(C)C(=O)Nc3ccc(Br)cc3C(=O)N12 | 95.7* | i | -1.3 | 3.6 | 26.2
CCCCCCN1CCS(=O)(=O)N(Cc2ccccc2)C(C(=O)OC)C1 (stereo not given) | nt | nt | 0.2 | nt | nt
C[C@H](CO)N1C[C@H](C)[C@@H](CN(C)C(=O)Cc2ccccc2)OCCCC[C@H](C)Oc2ccc(NC(=O)NC3CCCCC3)cc2C1=O | -1.2 | i | 0.6 | 10.9 | nt
CCCCCNC(=O)C(c1ccc(-c2ccccc2)cc1)n1c(=O)c(-c2cc3ccccc3[nH]2)nc2ccccc21 (stereo not given) | nt | nt | -0.3 | nt | nt
O=C(NNS(=O)(=O)c1ccc([N+](=O)[O-])cc1)c1cnn(-c2ccccc2)c1-n1cccc1 | 65.4* | i | 0.0 | -3.2 | 74.6*
COc1ccc([N+](=O)[O-])cc1NC(=O)C1(c2ccccc2)CCOCC1 | 50.7* | i | 0.0 | -2.2 | 52.6*
COC(=O)[C@H](C(C)C)N(Cc1cn(Cc2ccc(C)cc2)nn1)S(=O)(=O)c1ccc(F)cc1Br | nt | nt | 0.3 | nt | nt
Cc1onc(-c2ccccc2Cl)c1C(=O)Nc1cccc(-c2cn3cccnc3n2)c1 | -3.5 | nt | nt | 13.4 | nt
Cc1csc(N(C(=O)CCNC(=O)c2ccc([N+](=O)[O-])cc2)c2ccccc2)n1 | 72.4* | i | 0.1 | -8.3 | 78.1*
